# Screening data deposited in PubChem BioAssay by National Center for Advancing Translational Sciences (NCATS).
# CCT chaperon mod = High-Throughput Screening for Modulators of Cytosolic Chaperonin Activity. purified chaperonin ATPase assay, HTRF ADP detection, 30 min. activity change, % (no concentration beside the values), hits read low. 360,000 tested, 0.3% active. AID 651819, 2012; in the data active = activity change below about -30%; also: % is scaled to controls: 0 for no effect and ±100 for the full control effect
#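 TRiC (40 or 20 nM final, by batch activity) in 30 mM Tris pH 7.4, 100 mM KCl, 5 mM MgCl2, 1 mM DTT was treated with compound at 76 uM single dose, then 10 uM ATP, 30 min at 37 °C. ADP was read by HTRF Transcreener.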
# A549 viability = Nrf2 qHTS screen for inhibitors: counterscreen for cytotoxicity; A549 ARE-Fluc cells, CellTiter-Fluor viability, 18-24 h; Potency, µM (doses to about 46 µM), without a hit: at the highest dose activity change, negative = cytotoxicity, actives largely listed as inhibitors; 390,000 tested, 0.16% active; also: potency is read from the fitted curve at half-maximal effect; % is scaled to controls: 0 for no effect and ±100 for the full control effect
#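 Cytotoxicity counterscreen: CellTiter-Fluor fluorescence was measured in A549 ARE_Fluc cells after 18-24 h of compound exposure in a concentration series. The subsequent BugLite luminescent read reports ARE-luciferase activity.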
# AT treatment = qHTS Assay for Identifying a Potential Treatment of Ataxia-Telangiectasia. F2112 A-T fibroblasts, KAP-1 phosphorylation AlphaLISA; neocarzinostatin DNA damage 30 min before lysis. Potency, µM (top dose mostly 57.5 µM), inactives show at the highest dose activation, usual class: activators. 320,000 tested, 0.19% active. AID 485349, 2010; also: potency is read from the fitted curve at half-maximal effect; % of control where 0% means no effect; nearly all actives have a fitted effect of over 45% in size
#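 ATM-like activity read as KAP-1 phosphorylation via AlphaLISA donor/acceptor antibody pairs after lysis and 6 hr at 25C. Cells were ATM-null patient fibroblasts (F2112, hTERT), dosed 60 min, then exposed to the DSB inducer NCS for 30 min.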
# Nrf2 activator = qHTS of Nrf2 Activators | AREc32 ARE-luciferase reporter (MCF7-derived line), luminescence, 24 h | Potency, µM (titrated, usually from 46.1 µM), for the others: at the top dose activation, actives largely listed as activators | 410,000 tested, 0.31% active; also: potency is read from the fitted curve at half-maximal effect; % of control where 0% means no effect; nearly all actives have a fitted effect of over 65% in size
#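 AREc32 cells carrying an ARE-driven firefly luciferase, 1000 cells/well in OPTI-MEM with 5% FBS, dosed after overnight attachment and incubated 24 hr at 37 deg C. Steady-Glo luminescence read after 30 min at RT.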
# Nrf2 inh = Nrf2 qHTS screen for inhibitors; A549 ARE-Fluc reporter, luciferase luminescence, 18-24 h; Potency, µM (series often up to 46 µM), for the others: at the highest dose activity change, negative = inhibition, usual class: inhibitors; 360,000 tested, 2.1% active; AID 504444, 2011; also: potency is read from the fitted curve at half-maximal effect; % is scaled to controls: 0 for no effect and ±100 for the full control effect; nearly all actives have a fitted effect of over 60% in size
#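 A549 ARE_Fluc cells, 5000/well, 5% FBS OPTI-MEM; compounds in dose-response, 18-24 h at 37 °C/5% CO2; CellTiter-Fluor viability read (Ex 405/Em 525), then BugLite luciferase luminescence = Nrf2 activity.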
# TCR act = Activators of T cell receptors: qHTS campaign. primary human leukocytes, anti-CD3, IL-2 HTRF, 48 h. Potency, µM (highest dose often 9.22 µM), without a hit: top-dose activation of IL-2 secretion, hits mostly activators. 330,000 tested, under 10 active; also: % of control where 0% means no effect
#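 Primary human leukocytes incubated 48 hr with anti-CD3 beads plus compound, without co-stimulation. Secreted IL-2 measured by HTRF (europium cryptate/d2 anti-IL-2 pair, 320 nm excitation, 665 nm emission).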
# An asterisk follows results filed as active; ? = inconclusive; . = not tested or not shown; [ ] = another dose, or the depositor's remark. Hits are enriched below; roughly 2.6% of the tested compounds scored in any of these assays. Unless noted, calls follow the shape of the dose curve; as a rule, active = well fitted curve in the direction sought with a large enough effect; inconclusive = small, poorly fitted or top-dose-only effect, or another doubt; inactive = no such curve, though single readings can be large; an effect the other way counts as inactive or inconclusive.
SMILES,CCT chaperon mod,A549 viability,AT treatment,Nrf2 activator,Nrf2 inh,TCR act
Cc1cc2c(s1)c1cnn(Cc3ccc(F)cc3F)c(=O)c1n2C,.,-11%,.,.,10%,.
Cc1noc(/C=C/N(C)C)c1S(=O)(=O)N(C)Cc1ccc(F)cc1,-1,6%,32µM*,-1%,-7%,-1%
O=c1[nH][nH]cc1C=Nc1cc(Cl)ccc1O,1,-1%,5%,13µM*,?,-22%
c1ccc(N2CCN(c3nc(-c4ccccn4)nc4ccccc34)CC2)cc1,-1,?,-2%,0%,16µM*,6%
O=C1/C(=C\c2ccc(Cl)c(Cl)c2)CN(C(=O)CCN2CCOCC2)C/C1=C/c1ccc(Cl)c(Cl)c1,-1,21µM*,.,?,?,3%
CCOC(=O)c1cnc2c(C)cccc2c1NCCCN1CCOCC1,-1,-14%,2%,0%,-11%,3%
COc1ccc(Cl)cc1C(=O)O/N=C(\N)c1ccncc1,0,-1%,-8%,4µM*,?,5%
Cc1cc(C)n2nc(SCC(=O)c3cc(C)n(CC4CCCO4)c3C)nc2n1 (stereo not given),-3,-5%,8%,2%,10µM*,2%
CSc1nc2nc(C(F)(F)F)cc(-c3ccccc3)n2n1,-3,-4%,-4%,14µM*,1%,-1%
Cc1cc(C)c2c(CC(=O)N(Cc3ccc(Cl)cc3)Cc3ccco3)coc2c1,.,5%,.,5%,-13%,.
CC(=O)NC(c1ccco1)c1ccc2cccnc2c1O (stereo not given),-3,-19%,1%,-1%,16µM*,5%
CCN(CC)C(=O)[C@H]1C[C@H](CC(=O)NCC23CC4CC(CC(C4)C2)C3)C(=O)N2CCc3c([nH]c4cc(-c5ccco5)ccc34)[C@]12C,0,-3%,7%,0%,-19%,-3%[46.1 µM]
Oc1ccc(COC2CCCC2)c2cccnc12,.,.,-5%,.,.,.
Cc1ccc(NC(=O)Cn2nc(C)c([N+](=O)[O-])c2C)cc1C,0,-1%,-6%,-1%,-8%,-6%
CCCCN(C)CCCNC(=O)c1cn(C)c2ccc(S(=O)(=O)N(C)C3CCCCC3)cc2c1=O,-54*,1%,4%,-1%,-22%,-1%
COCC(=O)Nc1ncc(S(=O)(=O)c2ccc([N+](=O)[O-])cc2)s1,2,3%,9%,6%,?,.
O=c1[nH][nH]cc1C=Nc1ccccc1O,-1,-10%,-7%,13µM*,25%,-2%
Cc1ccc(N2C(=O)C(Cl)=C(N3CCCCCC3)C2=O)c(C)c1,2,?,14%,-1%,23µM*,-1%
CCOC(=O)CCNC(=O)N1CCCC(Cc2ccccc2)(C(=O)OCC)C1 (stereo not given),-2,2%,5%,0%,-7%,1%
CCCn1c(=O)c2sccc2n2c(CCCC(=O)N3CCN(c4ccccc4)CC3)nnc12,.,-2%,.,0%,-11%,.
Cc1cc(C)c2nc(C(F)(F)F)c(C#N)c(N)c2c1,-1,-20%,.,0%,?,-1%
O=C(COc1ccc(Cl)cc1)Nc1ccc(C(=O)NCc2cccnc2)cc1,-2,-11%,0%,-1%,21µM*,-4%
COc1ccc(N(CC(=O)NCC2CCCO2)S(=O)(=O)c2c(C)noc2C)cc1 (stereo not given),-65*,2%,2%,-1%,14%,-5%
COc1ccc2c(c1)c(CC(=O)Nc1ccc(C(C)=O)cc1)c(C)n2C(=O)c1ccc(Cl)cc1,-2,?,2%,6%,23µM*,-11%[46.1 µM]
Cc1nn(CC(=O)N2CCN(c3ccccn3)CC2)c(=O)c2cc3sccc3n12,1,?,-2%,0%,29µM*,-8%
SMILES,CCT chaperon mod,A549 viability,AT treatment,Nrf2 activator,Nrf2 inh,TCR act
COc1ccc(S(=O)(=O)NCc2cccnc2)cc1NC(=O)c1ccccc1,-1,-7%,-2%,0%,-2%,3%
CCS(=O)c1ccccc1C(=O)OCC(=O)Nc1cccc(S(=O)(=O)N2CCCCC2)c1 (stereo not given),0,-12%,-3%,0%,21µM*,4%
NNc1ccc2c(C(F)(F)F)cc(C(F)(F)F)nc2n1,0,-10%,1%,0%,?,.
CCN1CCN(c2ncc3c(n2)CCN(Cc2ccccc2C)C3)CC1,.,2%,.,6%,.,.
Cc1ccc(C(=O)N2c3ccccc3N(Cc3ccccc3)C(=O)C2(C)C)cc1,0,-13%,4%,1%,12µM*,-1%
Cc1cc(C(=O)N/N=C/c2c(C)nn(-c3ccccc3)c2C)n[nH]1,0,1%,-5%,2%,-1%,-4%
C=CCc1cc(OC)ccc1OCCOCCN1CCc2ccccc2C1,1,3%,6%,2%,1%,-3%
Cc1ccc(-c2nc(C=Nc3ccc(O)cc3)c(O)o2)cc1,1,?,4%,6.3µM*,16%,-2%
COc1ccccc1NC(=O)CN(c1ccc(C23CC4CC(CC(C4)C2)C3)cc1)S(C)(=O)=O,-17,-12%,-2%,3%,?,3%
Cc1nc(SCC(=O)N2CCOCC2)c2c(C)c(C)sc2n1,-1,1%,5%,5%,-2%,-11%
O=S1(=O)N=C(Oc2ccccc2C(F)(F)F)c2ccccc21,.,3%,.,.,?,.
CCC(=O)Oc1ccc2c(c1)O/C(=C\c1ccco1)C2=O,-3,-17%,-19%,7.9µM*,-1%,-8%
N#Cc1cc(C(=O)c2ccccc2O)cn(-c2nccs2)c1=O,0,0%,-4%,22µM*,-2%,3%[46.1 µM]
Cc1ccc(-c2nc(CN(C)Cc3cccc4cnccc34)c(C)o2)s1,-3,-2%,8%,4%,23µM*,1%
O=C(Nc1cccc(-c2nc3ccccc3o2)c1)c1ccc(N2C(=O)C3C4C=CC(C4)C3C2=O)cc1 (stereo not given),-2,?,-3%,-1%,9.2µM*,-2%
CCN(CC)c1ccc(NC(=O)Cn2cc3c(n2)CCC(C)C3)c(C)c1 (stereo not given),-1,-19%,13%,1%,13µM*,4%
Cc1csc(N2CCCC2c2nc3cc(C(F)(F)F)ccc3n2CCOCCO)n1 (stereo not given),0,14%,.,0%,?,-10%
O=C(CSc1nc(-c2ccc(F)cc2)[nH]c1-c1ccccc1)Nc1ccccc1,.,-24%,.,3%,21µM*,.
CCOc1ccc(S(=O)(=O)NC(C)(C)C)cc1-c1nc2c(C(C)(C)C)nn(C)c2c(=O)[nH]1,-1,?,-4%,-2%,21µM*,0%
CCOc1ccc(NC(=O)Cn2cc(C(=O)c3ccc(CC)cc3)c(=O)c3cc4c(cc32)OCO4)cc1,.,-9%,.,0%,6%,.
CCOC(=O)c1c(C)n(-c2ccc(C)cc2)c2c(C(C(C)=O)C(=O)O)c(Br)c(O)c(O)c12 (stereo not given),-3,-13%,17%,?,-20%,3%
